{"source": "PubChem BioAssay (NCATS)", "note": "Results filed as inconclusive are left out. A number with no mark means an inactive call. Calls of active or inactive are those of the source. Calls follow the shape of the dose curve; as a rule, active = well fitted cell-killing curve with a large enough effect; inconclusive = small, poorly fitted or top-dose-only effect, or effect the other way; inactive = no such curve, though single readings can be large or run the other way. % is scaled to controls: 0 for no effect and ±100 for the full control effect; potency is read from the fitted curve at half-maximal effect.", "data": [{"assay": "qHTS of pediatric cancer cell lines to identify multiple opportunities for drug repurposing: Confirmatory screen for OHS-50 cells (AID 1347128);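 also: compound exposure lasted 48 h at 37 degrees C; nearly all actives have a fitted effect of over 55% in size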", "details": "OHS-50 osteosarcoma cells viability; series mostly up to 45.9 µM; activity change, negative = cytotoxic: at the top concentration", "text": "Drug repurposing or repositioning has been offered as a strategy for drug development in oncology programs. This approach has special potential for childhood cancers and other rare or orphan diseases, where the expected return on new drug development has been a disincentive to pharmaceuticals.\nIn this project we exploit the poly-pharmacology of drugs to discover new indications via phenotypic screening of a panel of 19 well-characterized cell lines derived from solid tumors seen in children and adolescents. The goal is to identify approved drugs with previously unrecognized anticancer properties that has the potential to reveal new mechanisms and biological processes involved in carcinogenesis or drug resistance. We employed a titration-based paradigm (quantitative high-throughput screening or qHTS), where all compounds were tested at multiple concentrations for their effect on cell viability. Concentration-response curves (CRCs) were derived directly from the primary screen, and both potency and efficacy values were used to identify compounds with robust bioactivity profiles. We screened the NIH Chemical Genomics Center (NCGC) Pharmaceutical Collection (NPC) and Mechanism Interrogation Plate (MIPE) small molecule collections of approved and investigational compounds against these cell lines; and measured metabolically active cells after 48 hours of compound treatment as a proxy for cell viability.\nAssay Submitter: Nathalia J. Martinez, National Center for Advancing Translational Sciences, National Institutes of Health, Rockville, MD, USA; email: natalia.martinez@nih.gov\n[1] Shen, M et al. Quantitative high-throughput phenotypic screening of pediatric cancer cell lines identifies multiple opportunities for drug repurposing. Oncotarget 2017 Dec 19;9(4):4758-4772. PMID 29435139.\nThe cells were obtained from University of North Carolina (UNC), Pediatric Preclinical Testing Program (PPT), and Coriell Institute (CI).\nqHTS cell viability assay:\nCells were assayed in growth media at a density of 500-1,000 cells/well. Five microliters of cells were dispensed into 1,536-well, white, solid-bottom, TC-treated plates (Greiner Bio One) using a multidrop dispenser and incubated at 37 degrees C, 5% CO2, under a humidified atmosphere for 5 hours. Twenty-three nanoliters of compounds and controls (neutral control DMSO or positive control bortezomib at final concentration of 2.3 µM) were subsequently transferred by Kalypsys pintool. For primary screens, the MIPE collection was tested at 11-point dilutions (final concentrations range from 0.78 nM to 46 µM) and the NPC collection at 8-point dilutions (final concentrations range from 0.59 nM to 46 µM). Compounds tested in follow-up screens were assayed at 11-point dilutions. Cells were incubated for 48 hours, followed by addition of 3 µL of CellTiter-Glo (Promega). After a 15 min incubation at room temperature, samples were analyzed for luminescence intensity using a ViewLux High-throughput CCD imager equipped with clear filters.", "values": [{"compound": "CC(C)n1nc(-c2ccc3oc(N)nc3c2)c2c(N)ncnc21", "Potency": "3690 nM (active)"}, {"compound": "O=C1c2ccccc2-[n+]2ccc3c([nH]c4ccccc43)c21", "Potency": "1650 nM (active)"}, {"compound": "COc1ncc(-c2ccc3nccc(-c4ccnnc4)c3c2)cc1NS(=O)(=O)c1ccc(F)cc1F", "Potency": "233 nM (active)"}, {"compound": "N[C@@]1(C(=O)O)CS(=O)(=O)[C@H]2[C@H](C(=O)O)[C@H]21", "Potency": "928 nM (active)"}, {"compound": "COc1cc(N2CCC(N3CCN(C)CC3)CC2)ccc1Nc1ncc(Cl)c(Nc2ccccc2S(=O)(=O)C(C)C)n1", "Potency": "2330 nM (active)"}, {"compound": "Nc1ncnc2c1ncn2[C@@H]1O[C@@H](CO)[C@H](O)[C@H]1O", "activity change, negative = cytotoxic": "-4.42% [at 29.6 µM]"}, {"compound": "O=C1NC(=O)C(=Cc2ccc3c(c2)OC(F)(F)O3)S1", "activity change, negative = cytotoxic": "-18.9%"}, {"compound": "CN[C@@H](C)C(=O)N[C@H]1CN(C(=O)CC(C)C)CC[C@H]2CC[C@@H](C(=O)NC(c3ccccc3)c3ccccc3)N2C1=O", "activity change, negative = cytotoxic": "-3.45%"}, {"compound": "OC[C@H]1O[C@@H](n2cnc3c2NC=NC[C@@H]3O)C[C@H]1O", "activity change, negative = cytotoxic": "-2.93%"}, {"compound": "COc1cc2ncnc(Nc3ccc(F)c(Cl)c3)c2cc1OCCCN1CCOCC1", "Potency": "38000 nM (active)"}, {"compound": "NC1=N[C@@]2(c3cc(NC(=O)c4ccc(F)cn4)ccc3F)COC[C@@H]2CS1", "activity change, negative = cytotoxic": "0.333%"}, {"compound": "C=C1C(=O)[C@@]23C(CC[C@@H]1[C@H]2O)[C@@]12CO[C@]3(O)[C@@H](O)[C@@H]1C(C)(C)CC[C@@H]2O", "note": "(some centres undefined)", "Potency": "20800 nM (active)"}, {"compound": "CC[C@]1(O)C[C@@H]2CN(CCc3c([nH]c4ccccc34)[C@@](C(=O)OC)(c3cc4c(cc3OC)N(C=O)[C@@H]3C45CCN4CC=C[C@](CC)([C@H]45)[C@@H](OC(C)=O)[C@]3(O)C(=O)OC)C2)C1", "note": "(some centres undefined)", "activity change, negative = cytotoxic": "14.7%"}, {"compound": "CC(=O)Nc1ccc([C@H](C)C(=O)Nc2ncc(C(C)C)s2)cc1", "Potency": "7370 nM (active)"}, {"compound": "O=c1[nH]cnc2c1ncn2[C@H]1CC[C@@H](CO)O1", "activity change, negative = cytotoxic": "-6.31%"}, {"compound": "CO[C@H]1C(=O)[C@]2(C)[C@@H](OC)C[C@H]3OC[C@@]3(OC(C)=O)[C@H]2[C@H](OC(=O)c2ccccc2)[C@]2(O)C[C@H](OC(=O)[C@H](O)[C@@H](NC(=O)OC(C)(C)C)c3ccccc3)C(C)=C1C2(C)C", "Potency": "16.5 nM (active)"}, {"compound": "COc1cc2nc(-c3ccc(N4CCN(C)CC4)cc3)nc(NCCN3CCOCC3)c2cc1OC", "Potency": "117 nM (active)"}, {"compound": "O=C(O)c1ccc(-c2c[nH]c3ncc(-c4ccccc4)cc23)cc1C1CCCC1", "activity change, negative = cytotoxic": "-11.2%"}, {"compound": "O=C(NCc1ccncc1)C12C[C@H]3C[C@@H](C1)CC(c1ccc(Cl)cc1)(C3)C2", "Potency": "13100 nM (active)"}, {"compound": "O=C(Nc1cccc(Br)c1)c1cccc(S(=O)(=O)N2CCCCCC2)c1", "activity change, negative = cytotoxic": "-20.7%"}, {"compound": "CC(=O)O[C@]1(C(C)=O)CC[C@@H]2[C@@H]3C[C@H](C)C4=CC(=O)CC[C@]4(C)[C@H]3CC[C@@]21C", "activity change, negative = cytotoxic": "-52.9%"}, {"compound": "CC(=NNC(=S)N1CCC1)c1ccccn1", "activity change, negative = cytotoxic": "4.36%"}, {"compound": "CCc1ccc(OCc2ccccc2C(=O)Nc2ccc3nc(C)cc(N)c3c2)cc1", "Potency": "9270 nM (active)"}, {"compound": "CC1(C)S[C@H]2[C@H](NC(=O)[C@@H](N)c3ccc(O)cc3)C(=O)N2[C@@H]1C(=O)O", "activity change, negative = cytotoxic": "3.15%"}, {"compound": "O=C(O)c1ccc(-c2cc3cccnc3c(-c3ccc4nonc4c3)n2)cc1", "Potency": "6570 nM (active)"}, {"compound": "CC1(C)O[C@H]2C[C@@H]3[C@H]4CCC5=CC(=O)C=C[C@]5(C)[C@@]4(F)[C@@H](O)C[C@]3(C)[C@]2(C(=O)CO)O1", "activity change, negative = cytotoxic": "-7.07%"}, {"compound": "COc1ccc(-c2coc3cc(O)cc(O)c3c2=O)cc1", "activity change, negative = cytotoxic": "-16.4%"}, {"compound": "COc1cccc(-c2cc(=O)c3ccccc3o2)c1N", "activity change, negative = cytotoxic": "-8.87%"}, {"compound": "CC(C)(C(=O)NCC(F)(F)C(F)(F)F)C(=O)N[C@@H]1C(=O)Nc2ccccc2-c2ccccc21", "activity change, negative = cytotoxic": "-15.3%"}, {"compound": "CC1(C)CCC[C@@]2(C)[C@@H]1CC[C@@]1(C)OC(=O)C[C@H]21", "activity change, negative = cytotoxic": "2.91%"}, {"compound": "CO[C@H]1C=CC=C(C)C(=O)NC2=CC(=O)C(NCCN(C)C)=C(C[C@@H](C)C[C@H](OC)[C@@H](O)[C@@H](C)C=C(C)[C@@H]1OC(N)=O)C2=O", "activity change, negative = cytotoxic": "11.1%"}, {"compound": "CC(=O)Oc1cc2c(s1)CCN(C(C(=O)C1CC1)c1ccccc1F)C2", "note": "(centres undefined)", "activity change, negative = cytotoxic": "-0.105%"}, {"compound": "CN(C)C1CCN(C(=O)c2ccc(NC(=O)Nc3nc(N4CCOCC4)nc(N4CCOCC4)n3)cc2)CC1", "Potency": "465 nM (active)"}, {"compound": "NS(=O)(=O)c1cccc2c1C(=O)c1cccc(O)c1C2=O", "Potency": "2930 nM (active)"}]}]}
